Data reported in PubChem BioAssay (NCI).
This is part of a sample that, as a whole, favours compounds with a hit. Of some 83,000 tested, about 20% had one in any assay.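 96-well plates, one dose, 48 hours. Percent growth reported; active if below 10.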 Unmarked numbers belong to inactive results. Calls of active or inactive are those of the source.

Key:
Experiment in all cases: NCI-60 one-dose screen, 48 h (100 = growth as untreated, 0 = no growth, -100 = all killed)
Conditions in all cases: 10 µM unless noted
HCT-15 colon = tested on: HCT-15 colon
HT29 colon = tested on: HT29 colon
SNB-19 CNS = tested on: SNB-19 CNS
U251 CNS = tested on: U251 CNS
PC-3 prostate = tested on: PC-3 prostate
SK-MEL-5 melanoma = tested on: SK-MEL-5 melanoma
UACC-62 melanoma = tested on: UACC-62 melanoma
LOX IMVI melanoma = tested on: LOX IMVI melanoma
SK-MEL-28 melanoma = tested on: SK-MEL-28 melanoma
SK-MEL-2 melanoma = tested on: SK-MEL-2 melanoma
EKVX NSCLC = tested on: EKVX NSCLC
SN12C renal = tested on: SN12C renal
UO-31 renal = tested on: UO-31 renal
TK-10 renal = tested on: TK-10 renal
ACHN renal = tested on: ACHN renal
CAKI-1 renal = tested on: CAKI-1 renal
A498 renal = tested on: A498 renal
CCRF-CEM leukemia = tested on: CCRF-CEM leukemia
MOLT-4 leukemia = tested on: MOLT-4 leukemia
SNB-75 CNS = tested on: SNB-75 CNS

| Compound | growth (HCT-15 colon) | growth (HT29 colon) | growth (SNB-19 CNS) | growth (U251 CNS) | growth (PC-3 prostate) | growth (SK-MEL-5 melanoma) | growth (UACC-62 melanoma) | growth (LOX IMVI melanoma) | growth (SK-MEL-28 melanoma) | growth (SK-MEL-2 melanoma) | growth (EKVX NSCLC) | growth (SN12C renal) | growth (UO-31 renal) | growth (TK-10 renal) | growth (ACHN renal) | growth (CAKI-1 renal) | growth (A498 renal) | growth (CCRF-CEM leukemia) | growth (MOLT-4 leukemia) | growth (SNB-75 CNS) [%] |
| --- | --- | --- | --- | --- | --- | --- | --- | --- | --- | --- | --- | --- | --- | --- | --- | --- | --- | --- | --- | --- |
| O=C(NCCCCCCNC(=O)OCc1ccc2c(Cl)cc(Cl)c(O)c2n1)OCc1ccc2c(Cl)cc(Cl)c(O)c2n1 | -29.1% (active) | -75% (active) | 51.4% | -92.2% (active) | -46.2% (active) | -95.5% (active) | -94.3% (active) | -88.7% (active) | -89.8% (active) | -62% (active) | -69% (active) | -93.4% (active) | -100% (active) | -90.3% (active) | -97.5% (active) | -87.8% (active) | 34.9% | 2.24% (active) | -2.75% (active) | – |
| COc1ccc(Nc2ncc(I)c(NCCCNC(=O)C3CCC3)n2)cc1 | -18.8% (active) | 12.5% | 24.5% | 2.43% (active) | – | 23.3% | 22.9% | -11.3% (active) | 43.4% | – | 21.9% | 19.8% | -94.1% (active) | -14.5% (active) | -21% (active) | 0.394% (active) | -51.4% (active) | 2.24% (active) | 10.5% | 39.4 |
| CCOC(=O)NCCCC(=O)NCCc1ccccc1 | 118% | 110% | 108% | 99.6% | 99.5% | 99.8% | 107% | 94.2% | 114% | – | 112% | 106% | 90.3% | 104% | 111% | 99.5% | 106% | 108% | 101% | – |
| CCN(CC)CCCC(Cc1ccccc1)Nc1c2ccc(Cl)cc2nc2ccc(OC)cc12 (stereo unspecified) | 2.58% (active) | 16.3% | 34.7% | 9.64% (active) | – | -93.6% (active) | -61.2% (active) | -67.8% (active) | -79.3% (active) | 7.91% (active) | 26.6% | 73.6% | -39.6% (active) | – | -39.2% (active) | 32.6% | 46.8% | -0.463% (active) | 4.64% (active) | 10.6 |
| O=C(NCc1ccc(Cn2c(=O)sn(-c3ccccc3)c2=O)cc1)OCc1ccc2cccc(O)c2n1 | -30.3% (active) | -52.7% (active) | 44.7% | 9.01% (active) | -68.9% (active) | -84.7% (active) | -61.9% (active) | -95.3% (active) | -62.3% (active) | -5.7% (active) | -35.9% (active) | -46.1% (active) | -99.6% (active) | -81.2% (active) | -99.9% (active) | -85.9% (active) | 39.3% | 0.307% (active) | -24.8% (active) | – |
| N=C(N)c1ccc(-c2ccc(-c3cc(Cl)cc(Cl)c3)s2)s1 | -84.8% (active) | -80.1% (active) | -61.9% (active) | -86.5% (active) | 35.6% | 86.6% | -74% (active) | -82.4% (active) | 33.7% | – | -12.2% (active) | -65.4% (active) | -40.2% (active) | -26.5% (active) | -54.2% (active) | 2.68% (active) | 73.6% | -12.4% (active) | -41.9% (active) | – |
| COc1cc([C@@H](CCO)C[C@H](C)c2ccc3ccccc3c2)cc(OC)c1OC | 26.3% | 11.2% | 37.8% | 27.8% | 29.7% | 28% | 39.2% | 39.2% | 61.8% | 16.1% | 49.1% | 42.2% | 44.2% | 49.3% | 43.6% | 28.8% | 25.3% | 21.6% | – | – |
| CN(C)CCCn1c2c(c3ccncc3c1=O)C(=O)c1ccccc1-2 | 2.9% (active) | 2.14% (active) | 1.91% (active) | 0.267% (active) | -18.5% (active) | -94.3% (active) | -56.7% (active) | -42.3% (active) | -43.1% (active) | -4.66% (active) | 82.7% | 6.53% (active) | -37.4% (active) | 12.8% | -38.4% (active) | 10.8% | 58% | 1.34% (active) | -15% (active) | – |
| COc1cc(/C=C/c2cc(/C=C/c3ccc(O)c(OC)c3)n(C(=O)Nc3ccc(Cl)cc3)n2)ccc1O | 7.86% (active) | -11.1% (active) | 9.25% (active) | 4.31% (active) | 4.24% (active) | -29.7% (active) | 4.06% (active) | 3.04% (active) | 12.7% | -23.5% (active) | 16.9% | 9% (active) | 2.71% (active) | 23.1% | 9.29% (active) | 0.131% (active) | -0.596% (active) | 4.45% (active) | -2% (active) | – |
| Cc1nc(N/N=C/c2cn(-c3ccccc3)nc2-c2cc3ccccc3oc2=O)sc1N=Nc1ccccc1 | 56.1% | 85.2% | 91.9% | 93.1% | 85.8% | 93.3% | 71% | 89.5% | 87.6% | 93.7% | 102% | 97.6% | 70.7% | 106% | 98% | 69.7% | 77% | 94.3% | 85.1% | – |
| N#C/C(=C\c1ccc(-c2cccc(Cl)c2)o1)C(=O)Nc1ncc(Cc2ccc(Cl)cc2)s1 | 57.6% | 70.5% | 77.4% | 16.9% | 39.5% | 89.9% | 43% | 52.5% | 66.8% | – | 69.4% | 35.9% | 23.7% | 69.9% | 31.4% | 51.6% | 74.1% | 43.6% | 87.1% | – |
| CN(C)CCCNC(=O)c1cncnc1Nc1ccc2c(ccn2Cc2cccc(F)c2)c1 | 63.2% | 39.1% | 92.5% | 68.9% | 86% | 91.4% | 100% | 76.7% | 89.6% | 107% | 96.6% | 84.9% | 71.5% | 103% | 102% | 83.7% | 32.7% | 67% | 72% | – |
| CCn1cc(C(=O)N/N=C/c2cccc(F)c2)c(=O)c2cc(F)c(N3CCNC(C)C3)c(F)c21 (stereo unspecified) | -81.8% (active) | -87.2% (active) | -59.4% (active) | -74.3% (active) | 69.6% | 52.6% | 64.8% | -90.9% (active) | -64.3% (active) | 104% | 50.7% | -4.46% (active) | 20.6% | 101% | 74.4% | 66.7% | 99.2% | -47% (active) | -26% (active) | – |
| COc1nc(/C=C\Nc2ccc3c(c2)OCCOCCOCCOCCO3)nc(OC)n1 | 91.5% | 99.5% | 103% | 103% | – | 97.5% | 93.3% | 92.1% | 104% | 108% | – | 93.2% | 79.5% | 81.9% | 99.8% | 93.1% | 75.7% | 118% | 107% | 72.3 |
| O=C(N/N=C/c1ccc(Cl)cc1)c1ccc(NC(=O)c2ccccn2)cc1 | 62.8% | 71.8% | 64.9% | 18.3% | 79.8% | 39.7% | 62% | 54% | 52.1% | 78.7% | 68.2% | 38.2% | 0.719% (active) | 47.3% | -0.994% (active) | 41.2% | 81.2% | 91% | 79.5% | – |
| Clc1ccc2nn3c4ccccc4c(OCCN4CCOCC4)nc3c2c1 | 89.8% | 95.5% | 81.1% | 84.5% | 92.8% | 83.7% | 67.6% | 84.2% | 110% | 112% | 84.3% | 87.9% | 49.2% | – | 70.7% | 50.4% | 3.87% (active) | 96.2% | 95.3% | – |
